The text below walks through data of PubChem BioAssay (NCI).

About 79,000 compounds went through this panel and 15% of them were active in at least one assay; those are over-represented in the sample as a whole. Unmarked numbers belong to inactive results. Calls of active or inactive are those of the source. Cut-off read from the data, not from the text of the source: active = growth inhibition above about 70%; inactive = the rest.

Assay [1] is described as follows: NCI Yeast Anticancer Drug Screen. Data for the rad50 strain (AID 155).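 Note: 0% = growth of vehicle-only cultures of the same strain.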 Conditions: S. cerevisiae rad50 strain growth inhibition, stronger effect = higher value. The method, boiled down:
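Vehicle-treated cultures provide the reference for the growth inhibition reported for compound-exposed, repair-deficient yeast.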

Assay [2] can be described thus: NCI Yeast Anticancer Drug Screen. Data for the mec2-1 strain (AID 157). Conditions: S. cerevisiae mec2-1 strain, stronger effect = higher value. The method, boiled down:
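Using mec2-1 yeast: add compound, measure growth, express inhibition versus vehicle-treated cultures.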

Assay [3] in a line: NCI Yeast Anticancer Drug Screen. Data for the sgs1 mgt1 strain (AID 161).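 Note: 0% = growth of cultures given vehicle only.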 Conditions: S. cerevisiae sgs1 mgt1 strain, stronger effect = higher value. The method, boiled down:
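Percent growth inhibition was derived by comparing compound-exposed mutant yeast with vehicle-exposed cultures. The strain carries alterations in DNA damage repair.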

A short description of assay [4]: NCI Yeast Anticancer Drug Screen. Data for the cln2 rad14 strain (AID 165).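 Note: 0% = growth equal to vehicle treated cultures.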 The settings on record: S. cerevisiae cln2 rad14 strain, stronger effect = higher value. The gist of the method:
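Yeast strain cln2 rad14, bearing defects in cell cycle control and DNA repair, serves as the test system; values reflect growth inhibition compared with vehicle.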

The nature of assay [5]: NCI Yeast Anticancer Drug Screen. Data for the bub3 strain (AID 167). Conditions: S. cerevisiae bub3 mutant strain, stronger effect = higher value. The method, boiled down:
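Mutant yeast screening strain plus compound; vehicle-treated cultures serve as the 0% inhibition reference.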

Assay [6] in a line: NCI Yeast Anticancer Drug Screen. Data for the mlh1 rad18 strain (AID 175). Conditions: S. cerevisiae mlh1 rad18 strain growth inhibition, stronger effect = higher value. The gist of the method: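 Steps: expose repair-defective yeast to compound; measure growth; express inhibition against vehicle-treated controls.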
The mark [7] stands for this setting: at 5.0 µM (retest, dose inferred, filed as 0.5).
Where [8] appears, read: at 50.0 µM (retest, dose inferred, filed as 5.0).

For the compound `O=C(O)CCc1ccc2ccccc2c1`, the growth inhibition in assay [1] (setting [7]) was -2%; in assay [1] (setting [8]) it was 48%; in assay [1] (at 50.0 µM), 62.8%; in assay [2] (setting [7]) it was 0%; in assay [2] (setting [8]), 38%; in assay [2] (at 50.0 µM) it was 51.4%. Besides, the growth inhibition in assay [3] (setting [7]) is 1%; in assay [3] (setting [8]), 37%; in assay [3] (at 50.0 µM) it was 37.7%; in assay [4] (setting [7]) it was -4%; in assay [4] (setting [8]) it was 32%; in assay [4] (at 50.0 µM) it was 83.2% (active). Moreover, the growth inhibition in assay [5] (setting [7]) is -6%; in assay [5] (setting [8]), 18%; in assay [5] (at 50.0 µM), 53.7%; in assay [6] (setting [7]), -4%; in assay [6] (setting [8]), 41%; in assay [6] (at 50.0 µM) it was 88.2% (active).

For the compound `CC12CCC3C(CCC4CC(O)CCC43C)C1CC=CO2` (stereo unspecified), the growth inhibition in assay [1] (setting [7]) was 1%; in assay [1] (setting [8]) it was 98% (active); in assay [1] (at 50.0 µM), 23.4%; in assay [2] (setting [7]) it was 32%; in assay [2] (setting [8]), 99% (active); in assay [2] (at 50.0 µM) it was 50.6%. Besides, the growth inhibition was 17% in assay [3] (setting [7]); 99% (active) in assay [3] (setting [8]); 11.3% in assay [3] (at 50.0 µM); 0% in assay [4] (setting [7]); 99% (active) in assay [4] (setting [8]); -1.5% in assay [4] (at 50.0 µM). Moreover, the growth inhibition was 45% in assay [5] (setting [7]); 98% (active) in assay [5] (setting [8]); 59.4% in assay [5] (at 50.0 µM); 24% in assay [6] (setting [7]); 99% (active) in assay [6] (setting [8]); 68.9% in assay [6] (at 50.0 µM).

For the compound `CC1=C(C(=O)OCCO[N+](=O)[O-])C(c2ccccc2[N+](=O)[O-])C(C(=O)OC(C)C)=C(C)N1` (stereo unspecified), the growth inhibition was 11% in assay [1] (setting [7]); 97% (active) in assay [1] (setting [8]); 83.5% (active) in assay [1] (at 50.0 µM); 22% in assay [2] (setting [7]); 97% (active) in assay [2] (setting [8]); 87.7% (active) in assay [2] (at 50.0 µM). In addition, the growth inhibition is -2% in assay [3] (setting [7]); 97% (active) in assay [3] (setting [8]); 90.3% (active) in assay [3] (at 50.0 µM); 10% in assay [4] (setting [7]); 92% (active) in assay [4] (setting [8]); 86.9% (active) in assay [4] (at 50.0 µM). For the same compound, the growth inhibition is -3% in assay [5] (setting [7]); 97% (active) in assay [5] (setting [8]); 89.6% (active) in assay [5] (at 50.0 µM); 19% in assay [6] (setting [7]); 97% (active) in assay [6] (setting [8]); 85.5% (active) in assay [6] (at 50.0 µM).

For the compound `Cc1cc2c(cc1C)C(=O)OC2=O`, the growth inhibition in assay [1] (setting [7]) was 1%; in assay [1] (setting [8]), 14%; in assay [1] (at 50.0 µM), 72% (active); in assay [2] (setting [7]), -1%; in assay [2] (setting [8]), -1%; in assay [2] (at 50.0 µM) it was 45.5%. Moreover, the growth inhibition in assay [3] (setting [7]) is 2%; in assay [3] (setting [8]), 1%; in assay [3] (at 50.0 µM) it was 36.3%; in assay [4] (setting [7]) it was 1%; in assay [4] (setting [8]), -1%; in assay [4] (at 50.0 µM) it was 31.6%. In addition, the growth inhibition in assay [5] (setting [7]) is -3%; in assay [5] (setting [8]) it was 5%; in assay [5] (at 50.0 µM), 83.5% (active); in assay [6] (setting [7]), -2%; in assay [6] (setting [8]), 5%; in assay [6] (at 50.0 µM) it was 41.5%.

Turning to `N#CC1(C#N)C(C#N)(C#N)C12CCCC2`, the growth inhibition in assay [1] (setting [7]) was 5%; in assay [1] (setting [8]), 50%; in assay [1] (at 50.0 µM) it was 38.9%; in assay [2] (setting [7]) it was 4%; in assay [2] (setting [8]), 54%; in assay [2] (at 50.0 µM), 21.4%. Besides, the growth inhibition was 4% in assay [3] (setting [7]); 66% in assay [3] (setting [8]); 74% (active) in assay [3] (at 50.0 µM); 1% in assay [4] (setting [7]); 30% in assay [4] (setting [8]); 16.9% in assay [4] (at 50.0 µM). Besides, the growth inhibition was 4% in assay [5] (setting [7]); 81% (active) in assay [5] (setting [8]); 12.4% in assay [5] (at 50.0 µM); 5% in assay [6] (setting [7]); 91% (active) in assay [6] (setting [8]); 67.3% in assay [6] (at 50.0 µM).

For the compound `O=C(O)C1C2CC3CC(C2)CC1C3` (stereo unspecified), the growth inhibition in assay [1] (setting [7]) is 2%; in assay [1] (setting [8]), 42%; in assay [1] (at 50.0 µM), 20%; in assay [2] (setting [7]), 8%; in assay [2] (setting [8]), 47%; in assay [2] (at 50.0 µM), 5.85%. Besides, the growth inhibition in assay [3] (setting [7]) is 7%; in assay [3] (setting [8]), 60%; in assay [3] (at 50.0 µM), -4.9%; in assay [4] (setting [7]) it was 3%; in assay [4] (setting [8]), 21%; in assay [4] (at 50.0 µM) it was -67.8%. The growth inhibition was 16% in assay [5] (setting [7]); 86% (active) in assay [5] (setting [8]); 75.5% (active) in assay [5] (at 50.0 µM); 0% in assay [6] (setting [7]); 82% (active) in assay [6] (setting [8]); 9.35% in assay [6] (at 50.0 µM).

`O=Cc1cc2c(s1)C(=O)c1sccc1C2=O`: the growth inhibition in assay [1] (setting [7]) was 93% (active); in assay [1] (setting [8]), 99% (active); in assay [1] (at 50.0 µM), 88.8% (active); in assay [2] (setting [7]) it was 96% (active); in assay [2] (setting [8]), 99% (active); in assay [2] (at 50.0 µM), 91.8% (active). Also, the growth inhibition in assay [3] (setting [7]) is 84% (active); in assay [3] (setting [8]), 99% (active); in assay [3] (at 50.0 µM), 89% (active); in assay [4] (setting [7]), 52%; in assay [4] (setting [8]), 97% (active); in assay [4] (at 50.0 µM), 91.7% (active). Also, the growth inhibition is 94% (active) in assay [5] (setting [7]); 99% (active) in assay [5] (setting [8]); 90% (active) in assay [5] (at 50.0 µM); 92% (active) in assay [6] (setting [7]); 99% (active) in assay [6] (setting [8]); 90.3% (active) in assay [6] (at 50.0 µM).
